Consider five compounds from ChEMBL document CHEMBL3988442, “University of Dundee, Small-Polar-MMV Screening Library” (2021).

Parameters in all cases: scale not given: direction of the effect not stated beside the values
Assay [1] concerns the target Protein translocase subunit SecA (Escherichia coli (strain K12)) (UniProt P10408). The assay can be described thus: Assay to Identify E. coli SecA ATPase Inhibitors. To be noted: 30 µM. It is filed as functional.
In assay [2] the target is T1, Ubiquitin-activating enzyme e1, putative (Leishmania donovani (strain BPK282A1)) (UniProt E9BSI1).
T1 sequence (whole entry): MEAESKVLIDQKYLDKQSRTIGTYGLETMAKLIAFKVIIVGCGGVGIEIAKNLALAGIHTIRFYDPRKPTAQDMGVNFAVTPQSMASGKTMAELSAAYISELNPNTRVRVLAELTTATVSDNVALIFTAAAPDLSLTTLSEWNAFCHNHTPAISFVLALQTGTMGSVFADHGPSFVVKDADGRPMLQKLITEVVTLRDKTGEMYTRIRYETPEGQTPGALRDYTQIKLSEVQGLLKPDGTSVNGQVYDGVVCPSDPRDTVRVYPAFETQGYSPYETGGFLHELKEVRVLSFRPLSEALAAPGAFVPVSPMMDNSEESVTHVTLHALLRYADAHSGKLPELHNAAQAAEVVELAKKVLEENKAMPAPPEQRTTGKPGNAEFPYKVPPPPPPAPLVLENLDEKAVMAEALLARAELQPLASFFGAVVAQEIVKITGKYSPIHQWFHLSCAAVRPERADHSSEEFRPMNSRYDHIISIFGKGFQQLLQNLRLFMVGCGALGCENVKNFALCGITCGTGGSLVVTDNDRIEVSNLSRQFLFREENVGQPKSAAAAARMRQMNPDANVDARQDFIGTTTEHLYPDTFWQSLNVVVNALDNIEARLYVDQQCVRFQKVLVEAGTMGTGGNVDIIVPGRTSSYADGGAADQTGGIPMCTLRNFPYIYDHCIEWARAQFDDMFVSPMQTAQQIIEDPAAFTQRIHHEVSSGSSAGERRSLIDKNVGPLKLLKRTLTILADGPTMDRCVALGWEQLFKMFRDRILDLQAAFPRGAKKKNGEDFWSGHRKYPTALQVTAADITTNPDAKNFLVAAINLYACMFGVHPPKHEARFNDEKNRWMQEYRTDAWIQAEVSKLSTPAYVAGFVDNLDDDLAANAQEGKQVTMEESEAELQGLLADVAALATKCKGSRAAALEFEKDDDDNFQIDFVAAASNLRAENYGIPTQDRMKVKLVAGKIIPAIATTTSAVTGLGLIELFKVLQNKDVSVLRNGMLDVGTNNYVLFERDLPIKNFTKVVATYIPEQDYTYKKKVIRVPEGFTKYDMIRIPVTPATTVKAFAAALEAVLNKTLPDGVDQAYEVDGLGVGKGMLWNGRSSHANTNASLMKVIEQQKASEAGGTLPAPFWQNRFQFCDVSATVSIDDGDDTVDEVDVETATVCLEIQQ
Kind of assay: Leishmania donovani Ubiquitin Activating Enzyme (LdE1). The format is functional. To be noted: 30 µM.

For assay [3], the target named is T2, Aspartate--tRNA(Asp/Asn) ligase (Mycobacterium tuberculosis (strain ATCC 25618 / H37Rv)) (UniProt P9WFW3). Also: in the data most compounds retested in dose-response had high values.
T2 sequence (whole entry): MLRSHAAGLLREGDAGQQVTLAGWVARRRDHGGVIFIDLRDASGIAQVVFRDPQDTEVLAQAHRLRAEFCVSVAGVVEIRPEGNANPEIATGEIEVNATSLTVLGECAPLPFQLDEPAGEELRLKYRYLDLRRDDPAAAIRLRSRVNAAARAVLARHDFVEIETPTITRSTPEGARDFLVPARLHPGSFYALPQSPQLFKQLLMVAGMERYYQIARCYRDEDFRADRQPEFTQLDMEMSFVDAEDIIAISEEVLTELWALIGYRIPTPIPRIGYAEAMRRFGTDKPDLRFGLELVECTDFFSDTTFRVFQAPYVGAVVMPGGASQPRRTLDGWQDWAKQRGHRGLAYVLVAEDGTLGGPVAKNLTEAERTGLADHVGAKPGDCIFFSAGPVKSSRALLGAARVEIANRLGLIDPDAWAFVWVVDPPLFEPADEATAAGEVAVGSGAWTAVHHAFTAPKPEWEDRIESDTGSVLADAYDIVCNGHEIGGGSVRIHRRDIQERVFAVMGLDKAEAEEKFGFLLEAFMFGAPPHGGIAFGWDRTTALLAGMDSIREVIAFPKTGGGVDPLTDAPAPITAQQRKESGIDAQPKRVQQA
Kind of assay: Assay for Asp RNA synthetase-1 from Mycobacterium tuberculosis. It is filed as functional. The settings on record: 30 µM.

The target of assay [4] is AMP-activated protein kinase, AMPK (Homo sapiens) (UniProt P54646+O43741+P54619+Q9UGJ0+Q9Y478+Q13131+Q9UGI9). The assay can be described thus: AMP-dependent Kinase enzyme assay. An in vitro enzyme assay that detects ADP turnover that is directly proportional to AMPK activity. This uses naive AMPK that is activated during the assay with MK-8722. It is filed as functional. To be noted: 30 µM.

The target of assay [5] is Sialic acid-binding Ig-like lectin 9 (Homo sapiens) (UniProt Q9Y336). Kind of assay: Hs-Siglec9 ALPHAscreen SOP 20170721. The settings on record: 10 µM.
The next assay deals with Trypanosoma cruzi. The assay can be described thus: Trypanosoma cruzi phosphomannomutase and mannose-1-phosphate guanylyltransferase assay. The format is functional. To be noted: 10 µM.
The target of assay [6] is T3, Arginase-2, mitochondrial (Homo sapiens) (UniProt P78540).
T3 sequence (whole entry): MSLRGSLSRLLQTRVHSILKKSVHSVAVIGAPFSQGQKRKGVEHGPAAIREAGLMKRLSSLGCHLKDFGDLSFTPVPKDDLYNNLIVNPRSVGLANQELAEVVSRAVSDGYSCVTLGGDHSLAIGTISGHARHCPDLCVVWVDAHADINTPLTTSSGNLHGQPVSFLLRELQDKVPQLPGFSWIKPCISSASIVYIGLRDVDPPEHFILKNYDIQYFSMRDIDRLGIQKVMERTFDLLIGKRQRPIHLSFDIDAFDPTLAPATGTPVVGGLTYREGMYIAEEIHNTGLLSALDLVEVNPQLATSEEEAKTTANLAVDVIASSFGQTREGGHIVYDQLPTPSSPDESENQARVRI
Kind of assay: in vitro enzyme assay to detect the production of urea directly proportional to the activity of Arginase II. Also: in the data most compounds retested in dose-response had high values. It is filed as functional. The settings on record: 33.3 µM.

The target of assay [7] is T4, Proteasome subunit beta (Trypanosoma cruzi) (UniProt O96673).
T4 sequence (whole entry): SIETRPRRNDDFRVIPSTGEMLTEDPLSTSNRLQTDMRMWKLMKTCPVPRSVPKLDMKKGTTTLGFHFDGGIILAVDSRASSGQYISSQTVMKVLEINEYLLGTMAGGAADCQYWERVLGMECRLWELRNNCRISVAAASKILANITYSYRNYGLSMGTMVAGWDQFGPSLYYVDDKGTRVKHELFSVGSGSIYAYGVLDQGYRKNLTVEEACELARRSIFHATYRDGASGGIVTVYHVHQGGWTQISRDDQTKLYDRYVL
The assay can be described thus: Trypanosoma cruzi proteasome chymotrypsin-like activity (TcProtChymo) assay. Also: in the data most compounds retested in dose-response had high values. The format is functional. The settings on record: 9.37 µM.

Another assay is filed under the species Homo sapiens. Kind of assay: To identify inhibition of the IFN signalling (Jak-Stat) pathway via expression of an eGFP reporter gene under the control of an IFN-stimulated response element (ISRE) containing MxA promoter. The settings on record: 30 µM. It is filed as functional. A general note: In a reporter assay the amount or activity of a reporter protein is the signal.

Assay [8] addresses Shiga toxin 2 (Escherichia coli O157:H7) (UniProt P09385+P09386). The assay can be described thus: E. coli 0.157:H7 Shiga Toxin SOP - stx2 screening assay. It is filed as functional. To be noted: 30 µM.
The target of assay [9] is T5, Tyrosyl-tRNA synthetase, putative (Trypanosoma cruzi (strain CL Brener)) (UniProt Q4DSP6).
T5 sequence (whole entry): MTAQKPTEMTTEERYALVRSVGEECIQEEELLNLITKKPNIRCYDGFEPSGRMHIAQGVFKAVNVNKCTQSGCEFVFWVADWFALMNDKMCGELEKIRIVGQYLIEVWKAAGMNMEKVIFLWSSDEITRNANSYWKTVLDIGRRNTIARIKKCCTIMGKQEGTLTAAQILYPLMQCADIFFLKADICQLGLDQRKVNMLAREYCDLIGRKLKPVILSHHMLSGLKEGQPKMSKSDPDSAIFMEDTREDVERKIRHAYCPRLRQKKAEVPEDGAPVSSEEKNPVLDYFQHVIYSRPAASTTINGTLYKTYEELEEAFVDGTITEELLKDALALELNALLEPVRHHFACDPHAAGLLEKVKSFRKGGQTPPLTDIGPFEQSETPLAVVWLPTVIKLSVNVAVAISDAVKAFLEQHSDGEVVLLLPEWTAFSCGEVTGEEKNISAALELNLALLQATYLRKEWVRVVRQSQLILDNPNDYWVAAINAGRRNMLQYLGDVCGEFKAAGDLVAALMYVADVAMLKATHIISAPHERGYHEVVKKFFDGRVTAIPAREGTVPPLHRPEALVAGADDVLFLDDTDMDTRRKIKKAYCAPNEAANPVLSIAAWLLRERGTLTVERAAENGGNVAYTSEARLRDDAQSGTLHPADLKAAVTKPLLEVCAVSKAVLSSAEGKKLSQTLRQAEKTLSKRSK
The assay can be described thus: Trypanosoma cruzi tyrosyl tRNA synthetase (TcYRS) _High Tyrosine SOP. Also: in the data most compounds retested in dose-response had high values. To be noted: 30 µM. The format is functional.

Assay [10] has as its target T5, Tyrosyl-tRNA synthetase, putative (Trypanosoma cruzi (strain CL Brener)). Kind of assay: Trypanosoma cruzi tyrosyl tRNA synthetase (TcYRS) SOP. It is filed as functional. To be noted: 30 µM.
The target in assay [11] is Chromo domain-containing protein 1 (Saccharomyces cerevisiae (strain ATCC 204508 / S288c) (Baker's yeast)) (UniProt P32657). Kind of assay: ScCHD-1 Enzyme Inhibition Assay. Also: in the data most compounds retested in dose-response had high values. The format is functional. The settings on record: 30 µM.

Each structure is given as a SMILES string. For some assays here: Results with a measured potency or affinity are listed apart.

Chain of Sialic acid-binding Ig-like lectin 9 (Homo sapiens) (Q9Y336 whole entry): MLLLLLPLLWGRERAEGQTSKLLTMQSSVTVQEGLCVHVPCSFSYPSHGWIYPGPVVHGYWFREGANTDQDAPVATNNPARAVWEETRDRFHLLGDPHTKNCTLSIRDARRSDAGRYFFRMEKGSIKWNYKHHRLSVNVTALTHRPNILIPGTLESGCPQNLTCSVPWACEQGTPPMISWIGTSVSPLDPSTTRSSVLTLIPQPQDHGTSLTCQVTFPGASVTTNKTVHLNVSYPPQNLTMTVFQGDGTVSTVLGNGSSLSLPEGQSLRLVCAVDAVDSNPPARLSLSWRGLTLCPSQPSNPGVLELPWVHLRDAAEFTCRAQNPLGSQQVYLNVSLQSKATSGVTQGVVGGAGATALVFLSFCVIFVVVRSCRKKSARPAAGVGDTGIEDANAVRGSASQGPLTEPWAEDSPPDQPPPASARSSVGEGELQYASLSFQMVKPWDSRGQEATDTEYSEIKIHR
Chain of Chromo domain-containing protein 1 (Saccharomyces cerevisiae (strain ATCC 204508 / S288c) (Baker's yeast)) (P32657 whole entry, the tested form may be a part): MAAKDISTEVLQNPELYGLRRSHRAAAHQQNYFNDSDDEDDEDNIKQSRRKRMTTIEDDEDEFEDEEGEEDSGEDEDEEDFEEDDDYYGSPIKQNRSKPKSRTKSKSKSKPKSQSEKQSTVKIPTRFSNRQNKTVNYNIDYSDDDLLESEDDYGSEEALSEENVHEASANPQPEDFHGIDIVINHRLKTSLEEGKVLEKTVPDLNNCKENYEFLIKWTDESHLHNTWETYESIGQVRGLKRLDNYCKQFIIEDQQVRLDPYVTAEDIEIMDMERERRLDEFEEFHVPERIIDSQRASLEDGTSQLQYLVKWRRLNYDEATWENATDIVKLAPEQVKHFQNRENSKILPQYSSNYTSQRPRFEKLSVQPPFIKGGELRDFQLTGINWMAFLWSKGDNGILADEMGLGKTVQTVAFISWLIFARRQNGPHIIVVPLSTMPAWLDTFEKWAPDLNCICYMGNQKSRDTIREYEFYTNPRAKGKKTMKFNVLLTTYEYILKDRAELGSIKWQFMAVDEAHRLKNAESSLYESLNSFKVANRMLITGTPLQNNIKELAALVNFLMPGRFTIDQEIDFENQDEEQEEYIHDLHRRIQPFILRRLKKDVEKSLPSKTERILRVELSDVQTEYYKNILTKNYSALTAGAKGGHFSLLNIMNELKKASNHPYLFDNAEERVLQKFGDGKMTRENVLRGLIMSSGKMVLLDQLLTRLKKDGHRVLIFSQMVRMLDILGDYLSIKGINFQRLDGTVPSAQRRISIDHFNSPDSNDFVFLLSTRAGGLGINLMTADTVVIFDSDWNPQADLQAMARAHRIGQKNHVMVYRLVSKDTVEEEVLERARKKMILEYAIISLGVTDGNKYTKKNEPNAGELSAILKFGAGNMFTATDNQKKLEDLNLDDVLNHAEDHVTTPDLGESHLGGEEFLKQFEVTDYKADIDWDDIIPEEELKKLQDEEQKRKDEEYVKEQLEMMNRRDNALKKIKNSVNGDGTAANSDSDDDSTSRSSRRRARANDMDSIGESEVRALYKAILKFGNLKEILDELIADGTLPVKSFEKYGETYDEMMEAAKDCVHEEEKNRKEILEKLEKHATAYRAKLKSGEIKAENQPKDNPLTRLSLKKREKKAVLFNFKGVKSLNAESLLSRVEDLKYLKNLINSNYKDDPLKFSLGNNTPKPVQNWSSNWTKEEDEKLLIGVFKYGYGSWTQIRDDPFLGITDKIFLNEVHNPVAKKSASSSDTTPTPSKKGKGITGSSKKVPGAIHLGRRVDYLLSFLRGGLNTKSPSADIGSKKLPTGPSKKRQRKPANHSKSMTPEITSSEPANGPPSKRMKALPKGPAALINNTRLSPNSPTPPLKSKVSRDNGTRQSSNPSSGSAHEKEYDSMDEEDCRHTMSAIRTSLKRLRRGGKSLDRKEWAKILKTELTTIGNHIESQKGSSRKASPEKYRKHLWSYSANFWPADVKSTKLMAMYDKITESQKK
Chain of Protein translocase subunit SecA (Escherichia coli (strain K12)) (P10408 whole entry): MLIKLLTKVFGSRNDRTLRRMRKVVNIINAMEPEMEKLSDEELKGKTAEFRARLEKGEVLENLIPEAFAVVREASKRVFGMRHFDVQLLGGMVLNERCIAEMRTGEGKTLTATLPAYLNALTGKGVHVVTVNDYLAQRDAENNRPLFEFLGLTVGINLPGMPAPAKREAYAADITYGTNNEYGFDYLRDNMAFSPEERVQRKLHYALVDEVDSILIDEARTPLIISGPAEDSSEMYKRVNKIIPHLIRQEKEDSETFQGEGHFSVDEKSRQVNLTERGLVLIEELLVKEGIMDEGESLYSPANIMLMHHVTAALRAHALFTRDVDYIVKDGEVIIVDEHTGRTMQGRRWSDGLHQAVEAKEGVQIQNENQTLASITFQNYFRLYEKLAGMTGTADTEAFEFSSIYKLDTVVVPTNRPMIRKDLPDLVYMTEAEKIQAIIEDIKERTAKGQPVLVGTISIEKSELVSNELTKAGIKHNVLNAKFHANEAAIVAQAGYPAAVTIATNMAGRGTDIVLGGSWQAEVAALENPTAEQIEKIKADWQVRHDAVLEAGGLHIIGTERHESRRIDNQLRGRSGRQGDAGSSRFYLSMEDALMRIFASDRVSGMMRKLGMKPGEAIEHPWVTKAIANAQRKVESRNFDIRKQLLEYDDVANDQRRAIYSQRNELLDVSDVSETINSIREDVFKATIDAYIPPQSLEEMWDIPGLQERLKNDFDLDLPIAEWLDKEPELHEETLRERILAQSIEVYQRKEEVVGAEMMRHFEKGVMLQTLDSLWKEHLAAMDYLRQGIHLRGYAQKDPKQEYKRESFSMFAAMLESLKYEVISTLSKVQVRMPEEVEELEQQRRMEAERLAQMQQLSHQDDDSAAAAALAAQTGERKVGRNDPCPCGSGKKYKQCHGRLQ

As for `O=C(C1CCOC1)N1C[C@H]2CN(Cc3ccccn3)C[C@H]2C1` (stereo not given in full), the Percent Effect was -0.372% in assay [1]; 13.5% in assay [2]; -0.474% in assay [3]; 2.96% in assay [4]; -5.9% in [5]; 0.293% in the assay on Trypanosoma cruzi. The Percent Effect is 6.05% in assay [6]; 16.2% in [7]; -9.37% in the assay filed under Homo sapiens; -2.63% in [8]; 6.49% in assay [9]; 15.4% in assay [10]. Moreover, the Percent Effect in [11] is -0.817%.

For the compound `CCN(CC)C(=O)c1ccc(NC(=O)CNc2ccc(Br)cc2F)cc1`, the Percent Effect was -3.06% in [1]; 10.5% in assay [2]; 0.958% in assay [3]; 1.85% in [4]; -6.58% in assay [5]; 1.85% with Trypanosoma cruzi. Also, the Percent Effect in [6] is -17.8%; in assay [7] it was 12%; in the assay filed under Homo sapiens, 2.22%; in assay [8] it was -41.8%; in [9] it was 5.32%; in [10] it was 20.8%. Moreover, the Percent Effect in assay [11] is -13%.

On to `CC(=O)N1CCOCC2(CN(Cc3ccccn3)CCO2)C1` (stereo not given), for which the Percent Effect in assay [1] was -4.37%; in assay [2], -2.67%; in [3], 0.233%; in [4], -1.22%; in [5], -2.37%; in the assay on Trypanosoma cruzi, 4.25%. The Percent Effect in assay [6] was 2.33%; in [7], 9.74%; in the assay listed under Homo sapiens, -30.1%; in assay [8], -6.22%; in assay [9], 2.08%; in assay [10] it was 2.5%. Further, the Percent Effect in [11] is -3.93%.

With `CS(=O)(=O)N1CCC(C(=O)N2CCC3(CC2)OCCCO3)CC1`, the Percent Effect in assay [1] was -4.7%; in [2], 20.8%; in [3] it was 3.34%; in assay [4], -4.81%; in [5] it was -12.3%; in the assay with Trypanosoma cruzi, 5.23%. Further, the Percent Effect was 3.23% in assay [6]; 12.2% in [7]; 14.4% in the assay filed under Homo sapiens; -32.1% in assay [8]; 6.35% in assay [9]; 21.8% in assay [10]. Further, the Percent Effect in [11] is -10.8%.

On to `COc1ncccc1CN1C[C@@H]2COC[C@]2(COCC2CC2)C1`, for which the Percent Effect in [1] was -2.06%; in assay [2], 1.33%; in assay [3] it was 0.116%; in assay [4], 0.466%; in assay [5], 5.34%; in the assay on Trypanosoma cruzi, -9.23%. The Percent Effect in [6] is 24.5%; in assay [7], 14.4%; in the assay listed under Homo sapiens it was 2.6%; in [8], -25.1%; in assay [9], 6.35%; in assay [10], 2.56%. Moreover, the Percent Effect in assay [11] was -9.86%.
